Giardia FBPA inh – inhibitors of Giardia lamblia fructose-1,6-bisphosphate aldolase; A8B2U2; purified Giardia FBPA; Potency, µM (highest dose often 59.6 µM), for the others: at the highest dose activity, negative = inhibition, actives largely listed as inhibitors; hit rate 0.71% among 290,000; AID 2451; note: nearly all actives have a fitted effect of over 55% in size
Target sequence (A8B2U2 whole entry, looked up): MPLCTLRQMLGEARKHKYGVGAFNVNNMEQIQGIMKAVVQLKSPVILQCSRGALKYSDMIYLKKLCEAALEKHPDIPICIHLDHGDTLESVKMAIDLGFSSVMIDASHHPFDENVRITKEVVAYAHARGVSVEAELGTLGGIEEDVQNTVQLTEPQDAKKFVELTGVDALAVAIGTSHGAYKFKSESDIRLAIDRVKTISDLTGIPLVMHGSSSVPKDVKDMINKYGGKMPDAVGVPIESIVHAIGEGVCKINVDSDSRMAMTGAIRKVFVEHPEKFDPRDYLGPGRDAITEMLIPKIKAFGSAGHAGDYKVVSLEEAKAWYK
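Giardia FBPA (40 nM reagent) was preincubated 10 min at RT with compound (up to 57.5 uM final), then substrate plus GAPDH/TPI/NAD/arsenate coupling system with diaphorase/resazurin was added; resorufin fluorescence (525/598 nm) was read after 20 min.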
AmpC inh detg – AmpC beta-lactamase inhibition with detergent present. AmpC hydrolysis of nitrocefin, absorbance 480 nm, 0.01% Triton. Potency, µM (top dose mostly 114 µM), inactives show at the top dose activity change, negative = inhibition, hits mostly inhibitors. hit rate 0.041% among 370,000. AID 485294;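 note: 0% = no-compound wells and -100% = no-enzyme wells; nearly all actives have a fitted effect of over 25% in size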
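AmpC (5.3 nM in the dispensed reagent) in 20 mM phosphate pH 7.0 with 0.01% (detergent screen) or 0.0001% Triton X-100 was preincubated with compounds for 15 min at room temperature. Nitrocefin was then added from an 800 uM solution, and hydrolysis was followed at 480 nm.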
Sm TGR block – S. mansoni TGR enzyme inhibition | hit rate 3% among 360,000 | purified TGR, DTNB reduction, TNB absorbance 405 nm | Q962Y6 | Potency, µM (series often up to 114 µM), for the others: at the top dose activity change, negative = inhibition, usual class: inhibitors; note: nearly all actives have a fitted effect of over 60% in size
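Kinetic colorimetric format: TGR-catalysed, NADPH-driven DTNB reduction monitored via TNB absorbance. Enzyme dispensed at 20 nM; compound exposure 15 min at room temperature before reaction start.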
AmpC inh no detg – inhibitors of E. coli AmpC beta-lactamase without detergent | hit rate 0.52% among 330,000 | P00811 | AmpC nitrocefin hydrolysis, absorbance 480 nm, 0.0001% Triton | Potency, µM (highest dose often 57.1 µM), for inactives: top-dose activity change, negative = inhibition, most hits filed as inhibitors;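 note: plate controls were no compound for no effect and no enzyme for full effect; nearly all actives have a fitted effect of over 20% in size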
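20 mM phosphate pH 7.0 + 0.01% (detergent screen) or 0.0001% Triton X-100; 5.3 nM AmpC reagent; cpd preinc 15 min RT; nitrocefin (800 uM stock) to start; A480 q20 s × 4 min; Activity was normalised to no-enzyme and no-compound control wells.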
* marks the source's active call; other numbers are inactive results; ? = inconclusive; nt = not tested or not shown; [ ] = remark or other dose. Hits are enriched below; roughly 3.6% of the tested compounds scored in any of these assays. Calls come from the whole dose curve; as a rule, active = well fitted curve in the direction sought with a large enough effect; inconclusive = small, poorly fitted or top-dose-only effect, or another doubt; inactive = no such curve, though single readings can be large; an effect the other way counts as inactive or inconclusive. Unless noted, % is set by controls: 0 for no effect and ±100 for the full control effect; potency is the fitted concentration of half-maximal effect.

SMILES	Giardia FBPA inh	AmpC inh detg	Sm TGR block	AmpC inh no detg
CCCCn1c(N)c(N(CC)C(=O)C2=NN(c3ccccc3)C(=O)CC2)c(=O)[nH]c1=O	nt	-1%	-3%	-10%
CCOC(=O)c1ccc(N2C(=O)CC(NC3CCN(C(=O)c4cccc(Cl)c4)CC3)C2=O)cc1 (stereo unspecified)	-8%	?	50µM*	121%
CCOC(=O)c1ccc(NC(=O)CN2C(=O)c3cccnc3Oc3ccc(Cl)cc32)cc1	nt	-2%	-6%	nt
O=C(O)c1cccc(NC(=S)NC(=O)c2ccc3ccccc3c2)c1	-20%	1%	25µM*	-32%
Cc1ccc(CN2CCC(CO)(CC3CCCCO3)CC2)o1 (stereo unspecified)	5%	-2%	45µM*	-9%
Cc1ccc2oc(C(=O)Nc3nc(-c4ccc(F)cc4)ns3)c(C)c2c1	nt	19%	4%	nt
O=C1CC(SC2=NCCS2)C(=O)N1c1ccc(Cl)cc1 (stereo unspecified)	5%	-13%	56µM*	-17%
O=[N+]([O-])c1cc([N+](=O)[O-])c2cccnc2c1Oc1ccccc1O	0%	-6%	0.28µM*	-15%
CCN1CCN(c2ccc(S(=O)(=O)N3CCOCC3)cc2NC(=O)CCC(C)C)CC1	nt	0%	1%	75%
COc1cc(N)c(Cl)cc1C(=O)OCC(=O)Nc1cccnc1Cl	nt	?	-4%	35µM*
O=C(Nc1ccc(C(=O)N2CCCCC2)cc1)c1nsc2ccccc12	nt	11%	3%	nt
O=C(CNC(=O)c1ccco1)N/N=C/c1ccc(C(=O)O)cc1	-17%	5%	24%	-20%
COC(=O)c1sccc1NC(=O)Nc1ccc(Cl)c(Cl)c1	1%	3%	5%	0.16µM*
CC1CCN(CCCNC(=O)c2ccc3c(=O)n(Cc4ccc(Cl)cc4)c(=S)[nH]c3c2)CC1	5%	2%	-26%	52%
CCOC(=O)CCCCC(=O)c1[nH]c(=O)[nH]c1CSc1nc(C)cc(C)n1	-2%	-10%	8%[11.4 µM]	-3%
Cc1ccccc1-c1n[nH]c(=S)n1/N=C/C=C/c1ccco1	-10%	3%	14µM*	10µM*
COc1ccc(CCNC(=O)CSc2ccc(-c3ccco3)nn2)cc1	-16%	-9%	13µM*	-18%
COC(=O)C1CN(C(=O)COc2ccccc2)c2ccccc2O1 (stereo unspecified)	8%	2%	84%	-5%
Cn1cccc1Cc1nnc(SCC(=O)Nc2ccc(F)cc2)n1-c1ccc(F)cc1	-6%	-5%	?	16%
Cc1nnc(NC(=O)CSc2nnc(Cc3cccn3C)n2C)s1	-8%	5%	?	32µM*
Cc1ccsc1/C=N/NC(=O)C1C(=O)NCC1c1ccccc1 (stereo unspecified)	-13%	-3%	2%	3%
NS(=O)(=O)c1ccc(CCNC(=O)C2Cc3ccccc3CN2C(=O)c2ccco2)cc1 (stereo unspecified)	2%	2%	-6%	-15%
CCOc1ccc2nc(N3CCC(C(=O)NCCCN4CCOCC4)CC3)sc2c1	-3%	-3%	-11%	123%
CCOC(=O)c1ccc(NC(=O)c2nc(S(=O)(=O)Cc3ccccc3)ncc2Cl)cc1	nt	-14%	8.9µM*	-26%
CCc1nnc(N/N=C/c2cc(Br)c(O)cc2O)n1N	?	-8%	35µM*	-25%
SMILES	Giardia FBPA inh	AmpC inh detg	Sm TGR block	AmpC inh no detg
Oc1ccc(/C=N/N=C/c2ccc(O)c(O)c2)cc1O	?	-26%	?	-18%
CC1=CC(=Nc2c(C)n(C)n(-c3ccccc3)c2=O)C=C(C)C1=O	?	-10%	50µM*	-18%
C=CCOC(=O)/C(=C/c1cccc2ccccc12)NC(=O)c1ccccc1	-4%	?	3%	13µM*
CN(C(=O)c1ccc2c(c1)N(Cc1ccccc1F)C(=O)c1ccccc1S2(=O)=O)C1CCCCC1	nt	25%	0%	nt
COc1ccc2c(ccc[n+]2CC(=O)c2ccccc2)c1	13%	0%	-2%	-21%
CCOC(=O)c1c(CSc2ccccc2)n(C)c2ccc(O)c(CN3CCN(C)CC3)c12	-8%	-4%	18µM*	132%
Cc1cc(C)c(NC(=O)CN2C(=O)CC(C)S(=O)(=O)c3ccccc32)c(C)c1 (stereo unspecified)	6%	-3%	-1%	35%
COc1ccccc1CN(CC(=O)NCc1ccco1)C(=O)CNS(=O)(=O)c1ccc(C)cc1	6%	-1%	28µM*	-17%
CCn1c(SCC(=O)c2ccc(F)cc2)nnc1-c1ccoc1C	-6%	?	40µM*	-4%
Cc1nn(C(C)C(=O)NC2C(=O)N3C(C(=O)O)=C(CSc4nnnn4C)CSC23)cc1Cl (stereo unspecified)	?	2%	2.2µM*	28%
O=C(COC(=O)CCC(=O)c1cccs1)Nc1ccccc1C(F)(F)F	nt	nt	nt	-2%
CN(CCCC1CCCC1)C(=O)CC1C(=O)NCCN1Cc1cccc(F)c1F (stereo unspecified)	nt	-6%	28µM*	167%
O=C(Nc1cccc(C(=O)Nc2cccc(Br)c2)c1)c1ccccc1	-1%	?	12%	14µM*
CCN1CCCC1Cn1c(-c2ccccc2)nc2c(N(CCOC)CCOC)nc(C)nc21 (stereo unspecified)	1%	nt	nt	nt
Cc1ccc(-n2nc3c(c2NC(=O)CC(C)C)CS(=O)C3)cc1 (stereo unspecified)	1%	-13%	50µM*	-31%
C=CCNC(=S)Nc1cccc2ccccc12	16µM*	7%	-6%	-14%
CCC(C)(C)n1nnnc1C(c1cc(OC)ccc1OC)N1CCN(Cc2ccccc2)CC1 (stereo unspecified)	5%	0%	32µM*	137%
CSc1nnc(N2C(=O)C(O)=C(C(=O)c3ccco3)C2c2ccccc2)s1 (stereo unspecified)	-11%	4%	?	-22%
CN(C)NC1CCS(=O)(=O)C1 (stereo unspecified)	-21%	3%	1.6µM*	-6%
Cc1ccc(C)c(S(=O)(=O)c2cn(C)c3cc(N4CCCCC4C)c(F)cc3c2=O)c1 (stereo unspecified)	nt	16%	-1%	nt
Cc1cc(C)cc(NC(=O)CCS(=O)(=O)c2cccc3nsnc23)c1	nt	-5%	-8%	nt
CCN(CC)c1ccc(NC2=C(Cl)C(=O)c3ccccc3C2=O)cc1	?	?	2.2µM*	-23%
C/C(CC(=O)NC1CCCCC1)=N\NC(=O)Cc1ccc(-c2ccccc2)cc1	12%	8%	5%	-22%

Compound activity from PubChem BioAssay.
